For 24 compounds, growth results are on record in PubChem BioAssay (NCI).

Several values for one entry are separate records, joined by “and”; a condition that tells them apart may be missing. Equal values may be shown once. The panel holds about 83,000 compounds, 20% with a hit somewhere; the sample as a whole holds those more often.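 Cell lines were cultured in 96-well plates, exposed to a single compound concentration, and assessed for percent growth 48 hours later.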 Activity calls are given as the source filed them. The calls were made as follows: active = growth percent below 10; inactive = the rest.

The test system of one assay is SN12C renal. As to the kind of experiment: NCI-60 one-dose screen, 48 h (100 = growth as untreated, 0 = no growth, -100 = all killed). To be noted: 10 µM unless noted.
Regarding `COc1ccccc1-n1c(SCc2cc(OC)c(OC)c(OC)c2)nc2ccc(Cl)cc2c1=O`, the growth was 70.3% (inactive). With `C[C@@H](Oc1cc(-c2cnn(C3CC4(CCCNC4)C3)c2)cnc1N)c1c(Cl)ccc(F)c1Cl` (stereo partly specified), the growth was 21.7% (inactive). The same measure, in the same setting: next, `Cn1c2ccc(Cl)cc2c2nn(C(=O)c3ccccc3)c(=O)nc21`: 103% (inactive); `CC(C)(C)[Si](C)(C)OC1[C@@H](COC(=O)NC(=O)CCl)O[C@@H](n2cnc3c(N)ncnc32)[C@H]1O[Si](C)(C)C(C)(C)C` (stereo partly specified): -47.5% (active). As to `CC1=CN2C(=NC3=C(CCCC/C3=C\c3ccccc3)C2c2ccccc2)S1` (stereo unspecified), the growth is 96.3% (inactive). Take `Nc1c(Br)cc(Br)cc1-c1n[nH]c(=O)[nH]c1=O`: the growth is 109% (inactive). On the same count and under the same terms, then `c1ccc(-c2nc(N3CCOCC3)c3c4c(sc3n2)CCCCCC4)nc1`, with 65.2% (inactive).

Another assay has as its system UO-31 renal. The description is as above. To be noted: 10 µM unless noted.
Take `COc1ccccc1-n1c(SCc2cc(OC)c(OC)c(OC)c2)nc2ccc(Cl)cc2c1=O`: the growth is 42.6% (inactive).

As for `C=CCCCCCCCCC(=O)[O-].C=CCCCCCCCCC(=O)[O-].[Zn+2]`, the growth was 80.7% (inactive).

Take `C[C@@H](Oc1cc(-c2cnn(C3CC4(CCCNC4)C3)c2)cnc1N)c1c(Cl)ccc(F)c1Cl` (stereo partly specified): the growth is 29.7% (inactive). Still for that read-out and setting: then `Cn1c2ccc(Cl)cc2c2nn(C(=O)c3ccccc3)c(=O)nc21`, with 71.9% (inactive). Consider `CC(C)(C)[Si](C)(C)OC1[C@@H](COC(=O)NC(=O)CCl)O[C@@H](n2cnc3c(N)ncnc32)[C@H]1O[Si](C)(C)C(C)(C)C` (stereo partly specified), for which the growth was 20% (inactive).

Turning to `CC1=CN2C(=NC3=C(CCCC/C3=C\c3ccccc3)C2c2ccccc2)S1` (stereo unspecified), the growth is 78.1% (inactive). For `Nc1c(Br)cc(Br)cc1-c1n[nH]c(=O)[nH]c1=O`, the growth is 74.3% (inactive). On to `Cc1ccc(C(=O)O[C@H](C(=O)O)[C@H](OC(=O)c2ccc(C)cc2)C(=O)O)cc1`, for which the growth was 85.1% (inactive). For the compound `c1ccc(-c2nc(N3CCOCC3)c3c4c(sc3n2)CCCCCC4)nc1`, the growth was 25.9% (inactive).

Another assay relates to TK-10 renal. The assay is described as above. To be noted: 10 µM unless noted.
In the case of `CC(=O)OC(=C(C#N)C#N)c1nccnc1C(C)=O`, the growth is 102% [20 µM] (inactive) and -96% [20 µM] (active). The same measure, in the same setting: then `N#Cc1c(SCc2ccccc2)nc(-c2ccccc2)[nH]c1=S`, with 9.89% [100 µM] (active) and 3.82% [100 µM] (active). The same measure, in the same setting: next, `N#Cc1sc2nc(/C=C3/C=CC=CC3=O)c(O)n2c1N`: 78.8% [100 µM] (inactive) and 47.7% [100 µM] (inactive); `Cc1cc(N2CCCC2)c([N+](=O)[O-])cc1[N+](=O)[O-]`: 89.8% [100 µM] (inactive) and 75.9% [100 µM] (inactive); `O=c1[nH]c(=O)n(C2CC(O)C(CO)O2)cc1Br` (stereo unspecified): 67.2% [100 µM] (inactive) and 21% [100 µM] (inactive). Still for that read-out and setting: then `Cc1cc(-c2nc3ccccc3s2)ccc1N`, with 35.5% [100 µM] (inactive) and 15.8% [100 µM] (inactive); and `CC12CCC3c4cc(Br)c(O)c(Br)c4CCC3C1CCC2O` (stereo unspecified), with 12.2% [100 µM] (inactive) and -95.7% [100 µM] (active).

With `COc1c2c(c(OC)c3c1c(=O)c1ccccc1n3C)OCO2`, the growth is 54.2% [100 µM] (inactive). As for `CCOC(=O)CCC(NC(=O)c1ccc(OCc2nc3cc(C(F)(F)F)ccc3nc2-c2ccccc2)cc1)C(=O)OCC` (stereo unspecified), the growth is 84.3% [100 µM] (inactive) and 14.7% [100 µM] (inactive). On to `Nc1nc(Nc2cc(F)c(Cl)c(F)c2)cc(=O)[nH]1`, for which the growth was 111% [100 µM] (inactive) and 27.1% [100 µM] (inactive). Same read-out and setting: then `COc1cc([N+](=O)[O-])c(OC)c2c(Nc3ccc(S(=O)(=O)O)c4cc(S(=O)(=O)O)cc(S(=O)(=O)O)c34)cc(C)nc12`, with -99.9% [100 µM] (active) and -100% [100 µM] (active); and `CCCn1c2c(c3ccccc3c1=O)C(=O)c1ccccc1-2`, with 88% [100 µM] (inactive) and 22.3% [100 µM] (inactive); and `Cc1sccc1C(=S)Nc1ccc(Cl)c(/C=N/OC(C)(C)C)c1`, with -91.4% [100 µM] (active) and -90.7% [100 µM] (active). `O=[N+]([O-])c1cccc(-c2ncnc(-c3cccc([N+](=O)[O-])c3)n2)c1`: the growth is 38.8% [100 µM] (inactive) and -100% [100 µM] (active).

As to `COc1ccc(CC2c3cc(OC)c(OC)c(OC)c3CC[N+]2(C)C)cc1Oc1ccc(CC2c3cc4c(c(OC)c3CCN2C)OCO4)cc1` (stereo unspecified), the growth was 85.8% [100 µM] (inactive) and 47.5% [100 µM] (inactive).
